Active and inactive are the calls of the source. How the source made its calls: active means hit-call score of the fitted dose curve at least 0.9, where 1 is the maximum; inactive means score below 0.9.
What was measured:
[1] = ATG_E_Box_CIS: Attagene CIS-FACTORIAL HepG2 Assay for human Enhancer Box (E-box) (AID 2282936); settings: HepG2 E-box cis-reporter transcription, actives raise or lower the signal
Summary of the method: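 In this cell-based setup, HepG2 cells bearing transfected promoter-driven reporter units were exposed to chemicals for 24 h; reporter transcripts were amplified, 6-FAM-labelled, cut with HpaI and sized by capillary electrophoresis.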

[2] = ATG_M_61_CIS: Attagene CIS-FACTORIAL HepG2 Assay for M61 Transcription Factor (Internal Marker) (AID 2282937); settings: HepG2 Attagene CIS-FACTORIAL M61 internal marker reporter; actives raise or lower the signal
Summary of the method: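 HepG2 cells transiently transfected with cis-element-driven multiple reporter transcription units, dosed for 24 h. Reporter mRNA measured by RT-PCR, 6-FAM primer-extension labelling, HpaI digestion and capillary electrophoresis; bidirectional fit versus DMSO baseline.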

[3] = ATG_EGR_CIS: Attagene CIS-FACTORIAL HepG2 Assay for human Early Growth Response 1 (EGR1) (AID 2282938); settings: HepG2 Attagene CIS-FACTORIAL EGR reporter mRNA; actives raise or lower the signal
Summary of the method: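 HepG2 cells transiently transfected with cis-promoter-driven multiplexed reporter transcription units; reporter mRNA measured 24 h after compound dosing by RT-PCR, 6-FAM primer extension, HpaI digestion and capillary electrophoresis. Bidirectional fit versus DMSO baseline.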

[4] = ATG_M_19_CIS: Attagene CIS-FACTORIAL HepG2 Assay for M19 Transcription Factor (Internal Marker) (AID 2282939); settings: HepG2 Attagene CIS-FACTORIAL M19 internal marker reporter; actives raise or lower the signal
Summary of the method: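 Internal marker readout, fitted in both directions against DMSO, from HepG2 cells carrying transfected cis-element reporter constructs; RT-PCR and capillary electrophoresis of reporter mRNA after 24 h exposure.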

[5] = ATG_ERE_CIS: Attagene CIS-FACTORIAL HepG2 Assay for Estrogen Response Element (ERE) (AID 2282940); settings: HepG2 ERE cis-reporter, Attagene RNA transcript; actives raise or lower the signal
Summary of the method: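 After 24 h compound treatment, RNA from transfected HepG2 cells was reverse-transcribed, reporter cDNA PCR-amplified, FAM-labelled, HpaI-cut and resolved by capillary electrophoresis. ERE-driven cis reporter transcripts reflect endogenous factors; gain or loss scored against DMSO.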

[6] = ATG_Ets_CIS: Attagene CIS-FACTORIAL HepG2 Assay for human Erythroblast Transformation Specific (ETS) (AID 2282941); settings: HepG2 ETS cis-reporter transcription, actives raise or lower the signal
Summary of the method: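 Cis-regulated reporter mRNA induction in HepG2 (transient transfection), 24 h exposure, RT-PCR plus capillary electrophoresis detection; DMSO serves as negative control and baseline.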

[7] = molecular target: Hepatocyte nuclear factor 3-beta (Homo sapiens) (UniProt Q9Y261); test: ATG_FoxA2_CIS: Attagene CIS-FACTORIAL HepG2 Assay for human Forkhead box A2 (FOXA2) (AID 2282942); settings: HepG2 cis-reporter transcription factor activity, 24 h; actives raise or lower the signal
Summary of the method: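 HepG2 cells transiently transfected with multiple cis-regulated reporter transcription units, dosed for 24 h. Reporter mRNA measured by RT-PCR, 6-FAM labelling, HpaI digestion and capillary electrophoresis; bidirectional fitting against DMSO baseline.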

[8] = ATG_FoxO_CIS: Attagene CIS-FACTORIAL HepG2 Assay for human Forkhead box O (FoxO) (AID 2282943); settings: HepG2 Attagene cis-reporter, FoxO element, mRNA; actives raise or lower the signal
Summary of the method: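 Transfected HepG2 reporter cells exposed to test chemical for 24 h; reporter RNA measured by reverse transcription, PCR and fluorescent capillary electrophoresis; curves fitted for increases and decreases against DMSO.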

[9] = ATG_GATA_CIS: Attagene CIS-FACTORIAL HepG2 Assay for human GATA Binding Protein (AID 2282944); settings: HepG2 GATA cis-element reporter, Attagene multiplex mRNA; actives raise or lower the signal
Summary of the method: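 Reporter transcripts from a GATA cis-regulated unit, among multiplexed reporters in transfected HepG2 cells, were measured by RT-PCR with capillary electrophoresis after 24 h dosing. Induction or loss scored relative to DMSO.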

[10] = ATG_GLI_CIS: Attagene CIS-FACTORIAL HepG2 Assay for human Zinc Finger Protein GLI1 (AID 2282945); settings: HepG2, Attagene cis-factorial reporter mRNA, GLI element; actives raise or lower the signal
Summary of the method: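 Transiently transfected HepG2 cells report endogenous transcription factor activity via cis-element-driven reporter units. After 24 h compound exposure, reporter mRNA was measured by RT-PCR with capillary electrophoresis; bidirectional fitting against DMSO baseline.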

Measured: AC50

Sequence of Hepatocyte nuclear factor 3-beta (Homo sapiens) (Q9Y261 whole entry, looked up): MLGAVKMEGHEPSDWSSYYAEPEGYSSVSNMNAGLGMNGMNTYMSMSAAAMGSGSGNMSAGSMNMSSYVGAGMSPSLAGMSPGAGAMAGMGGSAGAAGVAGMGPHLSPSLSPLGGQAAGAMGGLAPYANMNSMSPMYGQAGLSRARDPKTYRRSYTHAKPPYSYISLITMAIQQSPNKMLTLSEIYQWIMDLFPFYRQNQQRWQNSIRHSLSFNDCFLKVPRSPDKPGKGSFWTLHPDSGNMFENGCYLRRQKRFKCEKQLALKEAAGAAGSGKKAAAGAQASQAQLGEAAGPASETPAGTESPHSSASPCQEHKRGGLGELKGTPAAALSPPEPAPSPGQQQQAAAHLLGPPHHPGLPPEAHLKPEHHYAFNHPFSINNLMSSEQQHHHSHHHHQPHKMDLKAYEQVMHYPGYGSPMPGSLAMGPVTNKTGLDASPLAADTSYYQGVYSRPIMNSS

Cc1cccc(C(=O)O)c1
inactive: all assays above

SCCc1cnccn1
inactive: all assays above

Cc1cc(O)c(Cl)c(C)c1Cl
active: [5] 28.3 µM
inactive: all other assays above

COCc1c(C(C)C)nc(C(C)C)c(/C=C/[C@@H](O)C[C@@H](O)CC(=O)O)c1-c1ccc(F)cc1
inactive: all assays above

CC(CC=O)CCCC(C)(C)O (stereo unspecified)
inactive: all assays above

Nc1cccc(C(F)(F)F)c1
inactive: all assays above

CNC(=S)N(C)C
inactive: all assays above

S=C(NC1CCCCC1)NC1CCCCC1
inactive: all assays above

CC1(C)[C@H]2CC[C@]1(C)C(=O)C2
inactive: all assays above

CCC(=O)Oc1ccc(/C(CC)=C(\CC)c2ccc(OC(=O)CC)cc2)cc1
active: [1] 20.4 µM | [3] 45.1 µM | [5] 0.0825 µM | [10] 51.5 µM
inactive: all other assays above

O=S(=O)(O)c1ccc2cc(O)c(S(=O)(=O)O)cc2c1
inactive: all assays above

C=C(C)[C@@H]1CCC2=CCC[C@@H](C)[C@]2(C)C1
active: [5] 57.2 µM
inactive: all other assays above

Cc1ccc(C(C)(C)C)cc1
inactive: all assays above

CCOC(=O)c1ccc(N(C)C)cc1
inactive: all assays above

CC(=O)OCC(C)OC(C)=O (stereo unspecified)
inactive: all assays above

CC(C)CCCCCOC(=O)CCS
inactive: all assays above

O=c1c2ccccc2nnn1CCl
inactive: all assays above

Cc1cc(C)c(C)cc1C
inactive: all assays above

c1ccc2c(c1)ccc1cc3c(ccc4ccccc43)cc12
active: [5] 0.18 µM | [7] 0.0767 µM
inactive: all other assays above

COC(F)(F)C(F)(C(F)(F)F)C(F)(F)F
inactive: all assays above

COC(=O)/C=C\C(=O)O
inactive: all assays above

Cc1ccc2oc(=O)ccc2c1
inactive: all assays above

O=C(O)C(c1ccc(Cl)cc1)c1ccc(Cl)cc1
active: [5] 2.68 µM
inactive: all other assays above

Cc1ccc(C2OC[C@@H]3OC(c4ccc(C)cc4)O[C@H]([C@H](O)CO)[C@@H]3O2)cc1 (stereo partly specified)
inactive: all assays above

CC(C)(c1cc(Br)c(OCCO)c(Br)c1)c1cc(Br)c(OCCO)c(Br)c1
active: [3] 10.5 µM | [4] 44.5 µM | [6] 43.7 µM | [7] 44.2 µM
inactive: all other assays above

Cc1ccc(N)c([N+](=O)[O-])c1
inactive: all assays above

CCN(CCC#N)c1ccc(N=Nc2c(Cl)cc([N+](=O)[O-])cc2Cl)cc1
inactive: all assays above

CCCC(=O)OCc1ccccc1
inactive: all assays above

CC=CC(=O)N(CC)c1ccccc1C
inactive: all assays above

CC(C)C(=O)C(C)C
active: [3] 59.4 µM | [8] 65.6 µM
inactive: all other assays above

CC/C=C\C/C=C\C/C=C\CCCCCCCC(=O)O
active: [1] 100 µM | [3] 103 µM
inactive: all other assays above

CCCCNc1ccc(NCCCC)c2c1C(=O)c1ccccc1C2=O
inactive: all assays above

Nc1ccc2cc3ccccc3cc2c1
active: [5] 8.48 µM
inactive: all other assays above

C/C=C\C/C=C/CCCCCCCCOC(C)=O
active: [3] 100 µM
inactive: all other assays above

CCCCCCCC/C=C\CCCCCCCC(=O)O
inactive: all assays above

O=C(c1ccccc1)c1ccc(O)c(O)c1O
active: [5] 27 µM
inactive: all other assays above

CCC(Cc1ccccc1)(C(=O)c1ccc(N2CCOCC2)cc1)N(C)C (stereo unspecified)
active: [1] 17 µM | [3] 31.6 µM | [5] 5.54 µM
inactive: all other assays above

O=C1CCCC1
inactive: all assays above

OCCCS
inactive: all assays above

C=COCCCC
inactive: all assays above

Cc1ccc(N/N=c2\c(=O)cc/c(=N/Nc3ccc(S(=O)(=O)O)cc3)c2=O)c(C)c1
active: [5] 100 µM
not listed: [7]
inactive: all other assays above

CC=CCO
not listed: [9]
inactive: all other assays above

Cc1ccc(C(C)c2ccc(C)c(C)c2)cc1C
active: [10] 146 µM
not listed: [9]
inactive: all other assays above

Cc1cnc(NC(=O)C2=C(O)c3ccccc3S(=O)(=O)N2C)s1
not listed: [7]
inactive: all other assays above

C=CC=CC=CCCCCC
not listed: [9]
inactive: all other assays above

CCCCCCCCCCCCCCCCCC#N
inactive: all assays above

CCOC(F)(F)C(F)(F)C(F)(F)C(F)(F)F
not listed: [9]
inactive: all other assays above

CCCCCCCCCCC=CC#N
not listed: [7]
inactive: all other assays above

CCCCCCCCCCCCCCCC[n+]1ccccc1
active: [6] 9.08 µM | [10] 60.1 µM
not listed: [9]
inactive: all other assays above

N=c1ccn2c(n1)O[C@H]1[C@H](O)[C@@H](CO)O[C@H]12
not listed: [9]
inactive: all other assays above

Reference: PubChem BioAssay (EPA / NIEHS)
